{"source": "PubChem BioAssay AID493220", "about": "(National Center for Advancing Translational Sciences (NCATS), 2011)", "note": "Results filed as inconclusive are left out. Activity calls are given as the source filed them. The call rests on the fitted dose curve.", "data": [{"target": "Polyunsaturated fatty acid lipoxygenase ALOX15 (Homo sapiens) (UniProt P16050)", "sequence (P16050 whole entry, looked up)": "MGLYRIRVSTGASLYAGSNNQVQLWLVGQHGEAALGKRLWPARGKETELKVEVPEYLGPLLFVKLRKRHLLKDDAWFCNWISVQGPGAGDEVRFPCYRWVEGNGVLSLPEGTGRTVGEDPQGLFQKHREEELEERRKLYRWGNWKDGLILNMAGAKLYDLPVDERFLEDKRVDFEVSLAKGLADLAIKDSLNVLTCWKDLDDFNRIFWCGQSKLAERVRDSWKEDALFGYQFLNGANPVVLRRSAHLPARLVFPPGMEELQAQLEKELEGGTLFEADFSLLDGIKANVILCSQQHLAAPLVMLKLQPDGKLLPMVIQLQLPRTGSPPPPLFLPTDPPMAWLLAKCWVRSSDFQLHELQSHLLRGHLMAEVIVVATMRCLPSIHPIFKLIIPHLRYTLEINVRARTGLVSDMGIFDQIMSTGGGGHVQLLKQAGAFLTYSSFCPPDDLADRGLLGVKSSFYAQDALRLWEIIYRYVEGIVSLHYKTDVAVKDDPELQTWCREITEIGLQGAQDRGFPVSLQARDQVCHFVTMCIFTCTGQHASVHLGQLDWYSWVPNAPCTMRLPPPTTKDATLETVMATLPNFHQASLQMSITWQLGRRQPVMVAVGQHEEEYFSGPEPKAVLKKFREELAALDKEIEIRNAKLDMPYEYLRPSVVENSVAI", "assay": "Inhibitors of 12-hLO (12-human lipoxygenase): 15hLO-1 Cuvette-Based Inhibition Counterscreen Assay for 12hLO Followup Compounds", "conditions": "purified 15hLO-1, UV 234 nm product formation", "description": "Human lipoxygenase 15hLO-1 is a member of the closely related lipoxygenase family of enzymes which catalyze the site-specific oxidation of arachidonic acid to various hormone precursor molecules and as such is a candidate for drug development in a variety of disease areas, such as cancer and inflammation. The enzyme activity of 15hLO-1 was determined by a direct measurement of product formation by monitoring the absorbance at 234 nm in a 2 mL cuvette. IC50 values of inhibitors were obtained by measuring the enzymatic rate at a variety of concentrations (Carroll et al, Segraves et al). A purified preparation of human 15hLO-1 was supplied by Professor Ted Holman, University of California, Santa Cruz. This assay was run against 12hLO followup compounds with the goal of identifying selective 12hLO inhibitors. Assay Provider: Holman, T.R., University of California, Santa Cruz Screening Center PI: Austin, Christopher P. Screening Center: NIH Chemical Genomics Center\nFor control experiments, 2 mL of substrate buffer (10 uM arachidonic acid / 25 mM HEPES / 0.01% (v/v) Triton X-100, pH 8.0) was aliquoted in a cuvette with a magnetic stir bar. After equilibrium was ensured, an aliquot of inhibitor solvent was added (DMSO), and equilibrium was once again assured. The reaction was started by adding enzyme to the cuvette and the reaction was followed until completed. The inhibition experiments were performed as above, except the actual inhibitory compound was added instead of vehicle. To achieve an IC50, typically 5 concentrations of the inhibitor were studied. If the inhibitor concentration was constant, then five different reaction volumes were used. Step \\ Parameter \\ Value \\ Description 1; UV-Vis; 234 nm; Equilibration 2; Reagent; 2 mL; Substrate buffer 3; UV-Vis; 234 nm; Equilibration 4; Reagent; varies; Compound 5; UV-Vis; 234 nm; Equilibration 6; Reagent; 50-200 nM; Enzyme 12-hLO 7; UV-Vis; 234 nm; Enzymatic reaction Step \\ Notes 1; Blank cuvette to air. 2; 10 uM AA, 25 mM HEPES, 0.01% Triton X-100, pH 8. 3; No change in absorbance ensured. 4; Compound vehicle or compound in various concentrations depending on potency. 5; No change in absorbance ensured. 6; Enzyme concentration to achieve reaction rate between 0.02 and 0.04 AU/s. 7; Enzymatic reaction visualized until completion.", "values": [{"compound": "COc1ccc(/C=C/c2nc(-c3ccccc3O)n[nH]2)cc1", "Potency": "11.2 µM (active)"}, {"compound": "Cc1ccc(C(=O)/C=C/c2c[nH]c3ccccc23)cc1", "Potency": "20.6 µM (active)"}, {"compound": "Cc1[nH]nc(-c2ccc(O)cc2O)c1Oc1ccccc1", "Potency": "15.6 µM (active)"}, {"compound": "CCc1cc(-c2[nH]ncc2-c2ccc3c(c2)OCO3)c(O)cc1O", "Potency": "4.01 µM (active)"}, {"compound": "O=C(NC(=S)Nc1ccccc1N1CCCC1)c1ccc([N+](=O)[O-])cc1", "outcome": "inactive"}, {"compound": "Oc1ccccc1-c1cc(-c2ccc3c(c2)OCCO3)n[nH]1", "Potency": "2.55 µM (active)"}, {"compound": "Cc1ccc(S(=O)(=O)Nc2ccc(NC(=O)Nc3cccc(C(F)(F)F)c3)cc2)cc1", "Potency": "31.5 µM (active)"}, {"compound": "Oc1ccc(-c2csc(-c3ccccc3)n2)cc1O", "Potency": "0.67 µM (active)"}, {"compound": "Cc1oc2c(O)c(O)ccc2c(=O)c1-c1cnn(-c2ccccc2)c1", "Potency": "18.9 µM (active)"}, {"compound": "COc1cc(CNc2ccc(N3CCCC3)cc2)ccc1OCc1ccccc1", "outcome": "inactive"}, {"compound": "Cc1ccc(C(=O)Nc2nnc(-c3ccco3)o2)cc1", "outcome": "inactive"}, {"compound": "CCCOC(=O)c1ccc(Oc2cn[nH]c2-c2ccc(OC)cc2O)cc1", "Potency": "13.1 µM (active)"}, {"compound": "CCCOC(=O)c1ccc(Oc2c(-c3ccc(O)cc3O)n[nH]c2C)cc1", "Potency": "6.81 µM (active)"}, {"compound": "Cc1cccnc1NCc1ccc(O)c2ncccc12", "Potency": "23.9 µM (active)"}, {"compound": "CCc1cc(-c2n[nH]c(C)c2Oc2ccc(C(C)C)cc2)c(O)cc1O", "Potency": "3.87 µM (active)"}]}]}
